Bfl-1 A1 inh = inhibitors of the anti-apoptotic protein A1, read as caspase activation. hit rate 0.066% among 330,000. MEF A1-2A-BIM cells, Caspase-Glo 3/7 luminescence, 3 h; percent of clofoctol response, vehicle zero. caspase activation, % (no concentration beside the values);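 active = over half of replicate activation scores above 10%, or exactly half above 10 with the replicate mean above 10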
NALP1 yeast inh = NALP1 inhibition. inhibition, % at 10 µM. AID 2071. hit rate 0.61% among 280,000. S. cerevisiae NALP1/ASC/caspase-1 growth, X-gal OD620, 72 h; in the data active = inhibition mostly above about 24%, no sharp cut-off; inactive = mostly below about 32%
NALP3 yeast inh = NALP3 inhibition in yeast | inhibition, % at 10 µM | AID 2825 | Yeast reconstituted NLRP3/ASC/caspase-1, beta-gal luminescence, 24 h | hit rate 0.39% among 330,000;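 active = inhibition of 50% or more; inactive = inhibition below 50%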;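 also: plate controls were induced DMSO wells for no effect and uninduced yeast grown without galactose for full effect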
CHT allo act = allosteric activators of human choline transporter CHT; B-score at 10 µM; CHT-expressing cells, membrane potential dye, choline EC20; active compounds read high; LV-AA mutant CHT in HEK293 cells; hit rate 0.49% among 310,000; Q9GZV3;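 active = initial fluorescence not abnormally high and integrated response B-score, plate-corrected, over 3 SD above library mean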
Target sequence (Q9GZV3 whole entry, looked up): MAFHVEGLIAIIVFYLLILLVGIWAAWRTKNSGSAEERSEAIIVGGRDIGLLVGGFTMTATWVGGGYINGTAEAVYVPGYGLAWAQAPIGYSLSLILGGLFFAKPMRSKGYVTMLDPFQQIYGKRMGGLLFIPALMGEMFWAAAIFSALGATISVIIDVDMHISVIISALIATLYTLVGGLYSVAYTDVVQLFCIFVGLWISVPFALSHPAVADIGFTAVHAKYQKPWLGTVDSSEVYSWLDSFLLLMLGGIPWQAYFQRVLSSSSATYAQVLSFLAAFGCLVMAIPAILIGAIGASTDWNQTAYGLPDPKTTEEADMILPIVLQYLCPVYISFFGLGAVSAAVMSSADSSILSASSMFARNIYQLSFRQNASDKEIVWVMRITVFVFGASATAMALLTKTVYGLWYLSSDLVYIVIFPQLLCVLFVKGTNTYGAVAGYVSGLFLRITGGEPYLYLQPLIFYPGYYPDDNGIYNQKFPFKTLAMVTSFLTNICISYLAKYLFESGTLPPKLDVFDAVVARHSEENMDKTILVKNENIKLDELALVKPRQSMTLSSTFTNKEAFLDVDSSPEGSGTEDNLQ
CHT block = inhibitors of human choline transporter CHT; Q9GZV3; CHT-expressing cells, membrane potential dye, choline response; active compounds read low; B-score at 10 µM; hit rate 0.86% among 310,000; AID 488975;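 active = B-score over 3 SD under the library average, and starting fluorescence ratio not unusually high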;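 also: choline stimulus applied at its EC90 after an EC20 pre-addition; B-score computed on integrated fluorescence ratio after choline addition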
SUMO Mot1 rescue = inhibitors of SUMOylation pathway: yeast Mot1-301 growth rescue. hit rate 1% among 320,000. S. cerevisiae Mot1-301 growth rescue, ATP luminescence, 38.5C; percent above DMSO median, 100 means doubled. growth rescue, % at 18.8 µM;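 active = every valid replicate shows activation above 250% relative to neutral control wells; inactive = the rest, any valid replicate at or below 250%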;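 also: OY570 slx delta 5 strain wells were the positive control but not used for scaling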
CHT act confirm = human CHT activation, confirmatory screen; shares compounds with CHT allo act; CHT-expressing cells, membrane potential dye fluorescence (FDSS); % of choline EC20–EC90 response window; HEK293 expressing CHT LV-AA mutant; choline added at its EC20; activation, % at 10 µM; hit rate 91% among 2,500; AID 504833;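 active = primary screen active, with duplicate mean activation above negative control mean plus 3 SD, cut at about 11% in these data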
HEK293 MP dye = counter-screen for CHT activators: effect in parental HEK293 cells. AID 623908. ratio readout change at 10 µM, hits read low. membrane potential dye fluorescence (FDSS); measured after EC20 choline addition. shares compounds with CHT allo act. hit rate 62% among 2,500;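 active = duplicate-averaged ratio beyond 3 SD from buffer wells, up or down, though filed actives are nearly all decreases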
Active calls of the source: *; i = inactive; nt = no result given. Sampled rows, rich in hits. Any-hit rate of the full collection: about 3%.

SMILES	Bfl-1 A1 inh	NALP1 yeast inh	NALP3 yeast inh	CHT allo act	CHT block	SUMO Mot1 rescue	CHT act confirm	HEK293 MP dye
Cc1ccc(OCCNC(=O)c2ccccc2SCC(=O)N2CCCC2)cc1	0.8	nt	6.1	i	i	-29.1	nt	nt
COc1ccc(-c2cc(=O)c3cc(OC)ccc3o2)cc1	-0.5	1.3	31.5	i	i	-7.2	nt	nt
COc1ccc(N2CC(C(=O)Nc3nnc(Cc4ccccc4)s3)CC2=O)cc1 (configuration not stated)	0.4	-2.8	9.7	i	i	8.6	nt	nt
COc1cccc(Cl)c1NC(=O)N1CCN(c2cc(C)nc3ccccc23)CC1	-0.4	nt	20.2	6.75*	i	3.1	41.8*	-50.4*
Cc1cc(N2CCN(CC(O)C(F)(F)F)CC2)c2ccccc2n1 (configuration not stated)	-0.1	11.9	-15.4	i	i	-25.0	72.3*	-72.1*
O=C(CN1C(=O)NC2(CCCCC2)C1=O)Nc1ccccc1N1CCCCC1	0.2	nt	9.9	nt	nt	-1.6	nt	nt
COc1ccc(C(CCNCc2ccc(N(C)C)cc2)c2ccccc2)cc1 (configuration not stated)	-0.8	31.2	36.2	7.02*	i	-15.0	9.5	i
Cc1ccccc1-n1nc(CSc2nc3ccccc3[nH]2)c(-c2ccccc2)c1N	0.2	9.8	5.1	i	i	-21.2	35.0*	i
CCSc1ccc2cc(OC)ccc2[n+]1CC	-0.5	-31.1	16.4	6.26*	i	-11.2	40.0*	-54.3*
CCCCCNc1nc(NCCCO)c(C#N)c2c1CN(C)CC2	0.8	-7.7	-2.2	i	i	-2.6	31.6*	-29.2*
Cc1c2c(n3c(nc4ccccc43)c1C#N)N(CCCN(C)C)CC2	-0.7	28.5	3.1	6.99*	i	12.4	43.7*	-66.4*
COc1ccc(-c2n(Cc3ccccc3)c3ccccc3[n+]2Cc2ccccc2)cc1	0.8	6.4	-1.6	i	i	2.2	nt	nt
COc1ccc2c(c1)c1ncn(CCN3CCNCC3)c(=O)c1n2C	0.1	25.1	-5.1	i	i	-9.1	16.2*	-20.1*
C[n+]1ccccc1/C=C/c1ccc(F)c(F)c1	0.6	1.2	1.9	8.29*	i	4.2	58.4*	-64.8*
CC1CC(C)CN(CCCNS(=O)(=O)c2ccc3c(c2)CCN3C(=O)C2CC2)C1 (configuration not stated)	1.1	14.2	10.5	i	i	-8.1	nt	nt
Cc1ccc(C(=O)N/N=C\c2ccccn2)cn1	0.8	-1.9	9.0	i	i	-17.0	39.8*	-37.7*
COC(=O)c1ccc(CC(=O)c2nc3ccccc3s2)cc1	0.8	21.4	-40.1	i	i	-8.0	nt	nt
Cc1nc2c(C)cccc2c2c1CCN2c1ccccc1F	0.1	nt	15.4	i	i	7.3	46.7*	-53.8*
CCON1C(=O)CN(C(=O)OC)C1c1ccc(Cl)cc1Cl (configuration not stated)	-0.3	-7.8	23.6	i	i	18.6	2.2	i
Cc1ccc(S(=O)(=O)N2CCCC(C(=O)NCC3CCCO3)C2)cc1 (configuration not stated)	0.2	3.2	23.7	i	i	17.0	nt	nt
Cc1ccc(Nc2ccc(NCc3ccccc3)nn2)cc1C	0.2	40.4	22.6	i	i	6.6	nt	nt
CCOC(=O)c1nc(S(C)(=O)=O)ncc1N1CCOCC1	-0.8	-10.5	8.8	i	i	-10.0	nt	nt
Clc1ccc2c(N3CCOCC3)ccnc2c1	1.3	8.8	10.9	i	i	-10.8	50.0*	-49.8*
Cc1ccccc1/C=C/c1cccc[n+]1C	-0.1	-7.8	1.4	i	i	-2.1	45.3*	-54.7*
CCOC(=O)C1(CC2CCCCO2)CCN(Cc2cc(F)ccc2-n2cccn2)CC1 (configuration not stated)	-0.1	-10.8	14.7	9.41*	i	-7.5	49.1*	i
SMILES	Bfl-1 A1 inh	NALP1 yeast inh	NALP3 yeast inh	CHT allo act	CHT block	SUMO Mot1 rescue	CHT act confirm	HEK293 MP dye
Cc1cccc(C)c1OCc1cc(C(=O)N2CCN(c3ccccc3)CC2C)no1 (configuration not stated)	-0.8	16.7	19.9	i	i	12.6	nt	nt
CCN1CCN(c2ccc(S(=O)(=O)N3CCCCC3)cc2NC(=O)/C=C/c2cccc(OC)c2OC)CC1	0.5	16.8	14.2	i	i	-5.7	40.8*	-31.5*
Cc1cc(N2CCN(C)CC2)nc2ccc(NC(=O)c3ccc(Br)o3)cc12	-0.6	38.5*	3.2	i	i	-5.4	43.7*	-29.6*
COc1ccc(CCN2CC(C(=O)NCCc3ccc(C(F)(F)F)cc3)CCC2=O)cc1 (configuration not stated)	nt	11.2	-11.2	i	i	nt	nt	nt
CN1CCN(CCCN2c3ccccc3Sc3ccc(S(=O)(=O)N(C)C)cc32)CC1	0.9	nt	8.0	i	i	-7.9	16.4*	-29.8*
Cc1ccc(COc2ccsc2C(=O)O)cc1	nt	-15.2	nt	nt	nt	nt	nt	nt
Cc1cc[n+](-c2ccccc2)c2ccccc12	0.8	5.9	20.2	7.02*	i	-3.8	31.9*	-44.4*
COc1ccc(CN(C)C(C)C(=O)Nc2cccc3ccccc23)cc1 (configuration not stated)	0.7	24.8	17.4	i	i	20.6	3.6	i
Cc1cc(=O)oc2cc(OCCCC[n+]3ccccc3)ccc12	0.3	7.0	4.8	i	i	-23.5	62.2*	-38.4*
CCCCN(CCCNC(=O)C1CCN(C(=O)c2cc3sccc3n2C)CC1)Cc1ccccc1	-1.2	12.4	13.7	10.3*	i	-1.8	60.2*	-29.5*
CC1=Nc2cc([N+](=O)[O-])ccc2NC(C)(C)C1	0.2	-7.4	3.1	i	i	21.3	nt	nt
COc1ccc(-n2cc(CN3CCCC3)c(-c3cccc(F)c3)n2)cc1	0.6	8.4	9.4	i	i	67.6	nt	nt
Cc1cccc(C(=O)OCC(=O)NC(C)CCc2ccccc2)c1O (configuration not stated)	-0.5	8.6	17.6	i	i	0.7	nt	nt
COc1cccc(C(=O)N2CCN(C(=O)COc3ccc4ccccc4c3)CC2)c1	0.2	3.4	1.0	i	i	-7.0	nt	nt
NC(=O)N/N=C/c1sc(N2CCCCC2)nc1-c1cccs1	-2.1	nt	22.9	i	i	222.6	nt	nt
